PubChem BioAssay (NCATS)
Records with an inconclusive call do not appear. Active and inactive are the calls of the source. The call rests on the fitted dose curve; in most records, active means well fitted cell-killing curve with a large enough effect; inconclusive means small, poorly fitted or top-dose-only effect; inactive means flat fitted curve, though single readings scatter.

Key:
[1] = Cell Viability - LYMP2-011 (AID 969); further: nearly all actives have a fitted effect of over 60% in size
Summary of the method: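 Human lymphoblastoid cells (2500/well) were plated in complete medium, preincubated 5 hr at 37 C, then exposed to compounds for 24 hr at 37 C. Intracellular ATP was read by CellTiter-Glo luminescence, and AC50 came from Hill-equation concentration-response fits.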

[2] = Cell Viability - LYMP2-013 (AID 970); further: series mostly up to about 92 µM; nearly all actives have a fitted effect of over 55% in size
Summary of the method: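 Human lymphoblastoid cells, 2500/well, were preincubated 5 hr at 37 C, then treated with compounds for 24 hr at 37 C in complete medium. Intracellular ATP was read by CellTiter-Glo luminescence; AC50 from Hill-equation fits of concentration-response data.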

[3] = Cell Viability - LYMP2-015 (AID 971); further: nearly all actives have a fitted effect of over 55% in size
Summary of the method: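 Human lymphoblastoid cells (2500/well) in complete medium were preincubated 5 hr at 37 C, then compound-treated 24 hr at 37 C. Intracellular ATP was read by CellTiter-Glo luminescence after 30 min at room temperature; AC50 came from Hill-equation concentration-response fits.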

[4] = Cell Viability - LYMP2-017 (AID 972); further: series mostly up to about 92 µM; nearly all actives have a fitted effect of over 55% in size
Summary of the method: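 Human lymphoblastoid cells (2500/well) were seeded in complete medium, held 5 hr at 37 C, then exposed to compounds for 24 hr at 37 C. Intracellular ATP was read by CellTiter-Glo luminescence after 30 min at room temperature, with AC50 values from Hill-equation fits.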

[5] = Cell Viability - LYMP2-019 (AID 973); further: nearly all actives have a fitted effect of over 55% in size
Summary of the method: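 Human lymphoblastoid cells were seeded at 2500 cells/well, preincubated 5 hr at 37 C, then exposed to compounds for 24 hr at 37 C in complete medium. Intracellular ATP was measured by CellTiter-Glo luminescence; AC50 from Hill fits.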

[6] = Cell Viability - LYMP2-021 (AID 974)
Summary of the method: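 Human lymphoblastoid cells (2500/well) were preincubated 5 hr at 37 C, then exposed to compounds for 24 hr at 37 C in complete medium. Intracellular ATP was read by CellTiter-Glo luminescence; AC50 came from Hill-equation fits of concentration-response data.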

[7] = Cell Viability - LYMP2-023 (AID 975)
Summary of the method: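 Human lymphoblastoid cells (2500/well) were preincubated 5 hr at 37 C, then exposed to compounds for 24 hr at 37 C in complete medium. Cellular ATP was read by CellTiter-Glo luminescence, and AC50 came from Hill-equation fits.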

[8] = Cell Viability - LYMP2-025 (AID 976); further: series mostly up to about 92 µM
Summary of the method: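 Human lymphoblastoid LYMP2-025 cells (2500/well) were pre-incubated 5 hr at 37 C, then treated with compounds for 24 hr at 37 C in complete medium. Viability was read as intracellular ATP by CellTiter-Glo luminescence; AC50 from Hill fits.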

[9] = Cell Viability - LYMP2-002 (AID 977);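 further: series mostly up to about 92 µM; compound exposure lasted 24 h at 37 °C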
Summary of the method: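 Human lymphoblastoid LYMP2-002 cells, 2500 per well, exposed to compounds for 24 h at 37 C in complete medium; viability read as intracellular ATP by CellTiter-Glo luminescence, AC50 from Hill fits.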

[10] = Cell Viability - LYMP2-006 (AID 978); further: series mostly up to about 92 µM; nearly all actives have a fitted effect of over 60% in size
Summary of the method: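 In this cytotoxicity screen, the human lymphoblastoid line grew in complete medium with test compounds for 24 hr at 37 C. Cellular ATP served as the viability signal.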

[11] = Cell Viability - LYMP2-007 (AID 979);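 further: cells exposed to compound for 24 h before reading; nearly all actives have a fitted effect of over 60% in size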
Summary of the method: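 Human lymphoblastoid cells (2500/well) were plated in complete medium, incubated 5 hr at 37 C, then exposed to compounds for 24 hr at 37 C. Intracellular ATP was read by CellTiter-Glo luminescence after 30 min at room temperature; AC50 from Hill fits.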

[12] = Cell Viability - LYMP2-008 (AID 980); further: nearly all actives have a fitted effect of over 60% in size
Summary of the method: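 Human lymphoblastoid cells (2500/well) were plated, held 5 hr at 37 C, then exposed to compounds for 24 hr at 37 C in complete medium. Intracellular ATP was read by CellTiter-Glo luminescence; AC50 from Hill-fitted concentration-response.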

[13] = Cell Viability - LYMP2-010 (AID 981); further: nearly all actives have a fitted effect of over 55% in size
Summary of the method: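 Human lymphoblastoid LYMP2-010 cells (2500/well) were preincubated 5 hr at 37 C, then exposed to compounds for 24 hr at 37 C in complete medium. Intracellular ATP was measured by CellTiter-Glo luminescence after 30 min at room temperature; AC50 from Hill-fitted concentration-response.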

[14] = Cell Viability - LYMP2-012 (AID 982)
[15] = Cell Viability - LYMP2-014 (AID 983); further: series mostly up to about 92 µM; nearly all actives have a fitted effect of over 50% in size
Summary of the method: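 Human lymphoblastoid cells (2500/well) were pre-incubated 5 hr at 37 C, then exposed to compounds in complete medium for 24 hr at 37 C. Intracellular ATP was read by CellTiter-Glo luminescence after 30 min at room temperature; AC50 from Hill fits.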

[16] = Cell Viability - LYMP2-016 (AID 984); further: nearly all actives have a fitted effect of over 55% in size
Summary of the method: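 Concentration-dependent ATP depletion measured in LYMP2-016 lymphoblastoid cells, 24 h, 37 C; luciferase-based luminescent detection; Hill-equation AC50.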

[17] = Cell Viability - LYMP2-018 (AID 985);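 further: compound exposure lasted 24 hr at 37 °C; nearly all actives have a fitted effect of over 50% in size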
Summary of the method: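 Human lymphoblastoid cells (2500/well) were pre-incubated 5 hr at 37 C, then exposed to compounds for 24 hr at 37 C in complete medium. Viability was read as intracellular ATP by CellTiter-Glo luminescence; AC50 values came from Hill-equation fits.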

[18] = Cell Viability - LYMP2-020 (AID 986)
Summary of the method: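 Human lymphoblastoid cells, 2500/well, were pre-incubated 5 hr at 37 C, then exposed to compounds for 24 hr at 37 C in complete medium. Intracellular ATP was read by CellTiter-Glo luminescence, and AC50 was derived by Hill fitting of concentration-response data.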

[19] = Cell Viability - LYMP2-022 (AID 987); further: nearly all actives have a fitted effect of over 55% in size
Summary of the method: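 Human lymphoblastoid cells, 2500/well, preincubated 5 hr at 37 C, then exposed to compounds over a concentration range for 24 hr at 37 C in complete medium. Viability read as intracellular ATP by CellTiter-Glo luminescence after 30 min at room temperature; AC50 from Hill fits.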

[20] = Cell Viability - LYMP2-024 (AID 988); further: nearly all actives have a fitted effect of over 60% in size
Summary of the method: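 Human lymphoblastoid cells (2500/well) in complete medium were preincubated 5 hr at 37 C, then exposed to compounds for 24 hr at 37 C. Intracellular ATP was read by CellTiter-Glo luminescence; AC50 from Hill-equation fits of concentration-response data.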

Measured: outcome

Cc1cc(O)c2c(c1)C(=O)c1cccc(O)c1C2=O
inactive: all assays above
